Records with an inconclusive call do not appear. Active and inactive are the calls of the source. Unless noted, calls follow the shape of the dose curve; as a rule, active = well fitted curve in the direction sought with a large enough effect; inconclusive = small, poorly fitted or top-dose-only effect, or another doubt; inactive = no such curve, though single readings can be large; an effect the other way counts as inactive or inconclusive.
Tests used:
[1] = ZIKV-mCherry secondary qHTS for Zika virus inhibitors (AID 1347158); also: top concentration of the series differs between compounds
In short: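 Compounds were tested in Vero monkey kidney cells infected with recombinant mCherry-expressing Zika virus at MOI 1 for 48-72 h at 37 °C. Fixed cells were nuclear-stained and imaged, and infection rate was taken as the fraction of mCherry-positive cells.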

[2] = Confirmatory screen NINDS Rhodamine qHTS for Zika virus inhibitors (AID 1347161);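 also: purified Zika NS2B-NS3 protease with linked NS2B cofactor domain and Rhodamine110 peptide substrate; plate controls were no-inhibitor control for no effect and no-enzyme control for full effect; nearly all actives have a fitted effect of over 60% in size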
In short: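 Percent inhibition, normalized to uninhibited and enzyme-free controls, is fitted to a 4-parameter Hill equation. Fluorescence change comes from a 15-min cleavage of 1.5 microM bis-peptide Rhodamine110 substrate by 25 nM linked NS2B-NS3 at room temperature.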

[3] = tested on: Zika virus NS2B-NS3 protease (linked); assay: 384 well plate NINDS AMC confirmatory qHTS for Zika virus inhibitors (AID 1347163); also: potency is read from the fitted curve at half-maximal effect; nearly all actives have a fitted effect of over 50% in size
In short: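 Fluorescence at 355/460 nm was read after 25 minutes of cleavage of 30 microM Ac-VKTGKR-AMC at room temperature, in the dark. Before substrate addition, compounds (up to 1 mM final) sat ~15 minutes with 5, 30 or 60 nM linked protease. Signals were normalized to no-enzyme and no-inhibitor wells.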

[4] = tested on: Zika virus NS2B-NS3 protease (linked construct); assay: 384 well plate NINDS Rhodamine confirmatory qHTS for Zika virus inhibitors (AID 1347164); also: potency is read from the fitted curve at half-maximal effect; nearly all actives have a fitted effect of over 65% in size
In short: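 Compounds are incubated about 15 minutes with linked protease (5, 30 or 60 nM final). Rhodamine 110-tagged Ac-LKRR substrate (10 microM final) is added and fluorescence measured after 25 minutes.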

[5] = Tertiary RLuc qRT-PCR qHTS assay for Zika virus inhibitors (AID 1347169); also: top concentration of the series differs between compounds; % is scaled to controls: 0 for no effect and ±100 for the full control effect; nearly all actives have a fitted effect of over 55% in size
In short: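 Orthogonal cell-based infection assay using recombinant ZIKV-RLuc (Cambodian) in Vero cells; compound added prior to virus at MOI 1-2. Incubation lasts 48-72 hrs at 37 degrees C before live-cell Renilla substrate is added and luminescence measured.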

[6] = Confirmatory screen GU Rhodamine qHTS for Zika virus inhibitors qHTS (AID 1347157);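 also: plate controls were no-inhibitor wells for no effect and no-enzyme wells for full effect; nearly all actives have a fitted effect of over 70% in size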
In short: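 Compounds, tested up to 114 microM, were incubated for 15 minutes with 25 nM unlinked NS2B-NS3 protease at pH 8.0. Cleavage of 1.5 microM Rhodamine110 substrate was then followed by fluorescence for 15 minutes.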

[7] = OV-SAHO Cancer Cell Toxicity qHTS against the NCATS CANVASS Library (AID 1347348); also: nearly all actives have a fitted effect of over 55% in size; also: potency is read from the fitted curve at half-maximal effect
In short: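 Bortezomib titration and single-dose wells served as plate controls. Test compounds, 11 points, acted on 1000 cells/well for 72 h at 37 degrees C; CellTiter-Glo luminescence quantified remaining viable cells.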

[8] = HPAF-II 24hr Apoptosis Induction qHTS against the NCATS CANVASS Library (AID 1347356); also: 0% is about no effect
In short: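 Cells seeded at 500 per well, then compounds pin-transferred in an 11-point concentration series. After 24 hours at 37 degrees C, Caspase-Glo 3/7 was added and luminescence measured following 15 min at room temperature.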

[9] = HPAF-II 18hr Apoptosis Induction qHTS against the NCATS CANVASS Library (AID 1347360); also: 0% is about no effect
In short: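 Apoptosis was scored as caspase-3/7 activity in HPAF-II pancreatic cancer cells treated 18 hours with an 11-point concentration series.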

[10] = qHTS for Antimalaria activity screened against the NCATS CANVASS Library (AID 1347380); also: nearly all actives have a fitted effect of over 40% in size; also: potency is read from the fitted curve at half-maximal effect;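 as to activity change, negative = inhibition: Plasmodium falciparum strain Dd2 asexual parasites grown in red blood cells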
In short: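 Compounds are titrated over 11 concentrations onto Dd2 parasite cultures (0.3% parasitemia, 2.5% hematocrit). Growth over 72 h at 37C in low oxygen is measured as SYBR Green DNA fluorescence after lysis.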

[11] = qHTS for activators of Nrf2/ARE signaling pathway screened against the NCATS CANVASS Library (AID 1347391); also: 0% is about no effect; nearly all actives have a fitted effect of over 60% in size
In short: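 Beta-lactamase reporter signal, read as 460 and 530 nm emission under 405 nm excitation after 2 h CCF4 loading, reflected ARE activation in HepG2 cells treated 16 h with an 11-point series.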

[12] = qHTS for activators of dead-cell proteases activity screened against the NCATS CANVASS Library (AID 1347392);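 also: luminescence from protease leaking out of membrane-damaged cells cleaving impermeant substrate; 0% is about no effect; rising signal means more cytotoxicity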
In short: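 HepG2, 2000 cells/well, 18 h attach; cpd 11-pt, 5 h 37C 5% CO2; CytoTox-Glo (AAF-aminoluciferin) 15 min RT; luminescence read.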

[13] = qHTS for inhibitors of Wild type Zika virus screened against the NCATS CANVASS Library (AID 1347396); also: potency is read from the fitted curve at half-maximal effect
In short: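 Vero 766 cells, 1000/well, o/n attach; cpds pin-transferred (11-pt qHTS); WT Zika added; 72 h, 37C, 5% CO2; CellTiter Glo lumi. Uninfected + vehicle = 100% inhibition.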

[14] = Redox Reaction Profiling qHTS: Assay Interference Panel against the NCATS CANVASS Library (AID 1347401);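 also: 100% = activation by 2 µM chloranil control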
In short: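 Fluorescence read-out (525 nm excitation, 598 nm emission) at time zero and after 15 min in the dark tracked resorufin formation. Mix: 5 uM resazurin, 200 uM DTT, HEPES pH 7.3 buffer with NaCl.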

[15] = qHTS for ATAD5 Agonist screened against the NCATS CANVASS Library (AID 1347367);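 also: luciferase reporter driven by ATAD5 which rises upon DNA damage; 0% is about no effect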
In short: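 Step one plated reporter cells and let them acclimate 5hr. Step two pinned compounds with MMS as positive and 0.46% DMSO as negative control. After 16hr incubation, fluorescence viability then luminescence were read.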

[16] = target: Cytochrome P450 3A4 (Homo sapiens) (UniProt P08684); assay: qHTS Assay for Inhibitors and Substrates of Cytochrome P450 3A4 (AID 884); also: % is scaled to controls: 0 for no effect and ±100 for the full control effect; nearly all actives have a fitted effect of over 50% in size
Sequence of Cytochrome P450 3A4 (Homo sapiens) (P08684 whole entry, looked up): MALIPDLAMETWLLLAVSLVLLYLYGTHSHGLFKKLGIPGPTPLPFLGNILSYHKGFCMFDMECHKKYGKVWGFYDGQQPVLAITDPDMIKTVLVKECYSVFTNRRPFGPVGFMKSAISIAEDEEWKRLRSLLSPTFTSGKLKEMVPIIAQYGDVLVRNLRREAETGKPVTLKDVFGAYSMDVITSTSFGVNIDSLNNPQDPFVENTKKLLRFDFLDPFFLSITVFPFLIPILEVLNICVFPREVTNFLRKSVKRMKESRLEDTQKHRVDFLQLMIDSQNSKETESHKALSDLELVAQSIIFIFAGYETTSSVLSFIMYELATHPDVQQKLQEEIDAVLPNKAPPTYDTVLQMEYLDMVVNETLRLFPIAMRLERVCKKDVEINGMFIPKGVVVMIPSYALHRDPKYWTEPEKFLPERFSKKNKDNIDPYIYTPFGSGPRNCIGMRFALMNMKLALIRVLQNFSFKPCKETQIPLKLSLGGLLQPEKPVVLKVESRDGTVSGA
In short: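 Luminescent readout of luciferin produced by CYP3A4 (20 nM) dealkylation of Luciferin-PPXE, 25 uM (its KM). NADPH-driven reaction ran 60 min at RT after 10 min compound preincubation; data scaled to 57 uM ketoconazole as 100% inhibition.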

[17] = Confirmation and Secondary Assay for Modulators of Hemoglobin Beta Chain Splicing at IVS2 654 locus (AID 910);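 also: HeLa cells stably carrying EGFP split by mutant beta-globin IVS2-654 intron; % of control where 0% means no effect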
In short: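 HeLa cells stably expressing EGFP interrupted by β-globin IVS2-654 intron, seeded overnight in Opti-MEM/2% FCS, then treated 2 days at 37 °C. Restored splicing read as total peak GFP intensity per well by laser scanning cytometry (488 nm excitation, 500–520 nm emission); 500 nM antisense PNA as control.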

[18] = Confirmation and Secondary Assay for Modulators of Hemoglobin Beta Chain Splicing at IVS2 705 locus (AID 930);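 also: HeLa cells stably expressing the EGFP-705 splicing reporter; GFP fluorescence per well restored by corrected splicing of the IVS2-705 intron in EGFP; % of control where 0% means no effect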
In short: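 Fluorescence gain (488 nm laser, 500-520 nm PMT) reflects restored correct splicing of a mutant IVS2-705 intron inside EGFP in stably transfected HeLa cells after 2-day compound treatment.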

[19] = qHTS Assay for Lipid Storage Modulators (AID 1519; calls by dose curve; as to activity change, negative = inhibition: % is scaled to controls: 0 for no effect and ±100 for the full control effect); details: Drosophila S3 cells, BODIPY lipid droplet/cell ratio, laser cytometry, cells loaded with oleic acid
In short: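 Cells seeded at 5,000 per well were treated with compounds over a concentration series and loaded with oleic acid (400 uM, as added). Lipid droplet fluorescence (488 nm excitation, 500-530 nm channel) was read by laser-scanning cytometry and normalized to 20 uM Triacsin C.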

[20] = target: Ubiquitin carboxyl-terminal hydrolase 1 (Homo sapiens) (UniProt O94782); assay: Inhibitors of USP1/UAF1: Pilot qHTS (AID 504865);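 also: rhodamine fluorescence freed from ubiquitin-rhodamine substrate followed over time; top concentration of the series differs between compounds; % is scaled to controls: 0 for no effect and ±100 for the full control effect; nearly all actives have a fitted effect of over 35% in size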
Sequence of Ubiquitin carboxyl-terminal hydrolase 1 (Homo sapiens) (O94782 whole entry, looked up): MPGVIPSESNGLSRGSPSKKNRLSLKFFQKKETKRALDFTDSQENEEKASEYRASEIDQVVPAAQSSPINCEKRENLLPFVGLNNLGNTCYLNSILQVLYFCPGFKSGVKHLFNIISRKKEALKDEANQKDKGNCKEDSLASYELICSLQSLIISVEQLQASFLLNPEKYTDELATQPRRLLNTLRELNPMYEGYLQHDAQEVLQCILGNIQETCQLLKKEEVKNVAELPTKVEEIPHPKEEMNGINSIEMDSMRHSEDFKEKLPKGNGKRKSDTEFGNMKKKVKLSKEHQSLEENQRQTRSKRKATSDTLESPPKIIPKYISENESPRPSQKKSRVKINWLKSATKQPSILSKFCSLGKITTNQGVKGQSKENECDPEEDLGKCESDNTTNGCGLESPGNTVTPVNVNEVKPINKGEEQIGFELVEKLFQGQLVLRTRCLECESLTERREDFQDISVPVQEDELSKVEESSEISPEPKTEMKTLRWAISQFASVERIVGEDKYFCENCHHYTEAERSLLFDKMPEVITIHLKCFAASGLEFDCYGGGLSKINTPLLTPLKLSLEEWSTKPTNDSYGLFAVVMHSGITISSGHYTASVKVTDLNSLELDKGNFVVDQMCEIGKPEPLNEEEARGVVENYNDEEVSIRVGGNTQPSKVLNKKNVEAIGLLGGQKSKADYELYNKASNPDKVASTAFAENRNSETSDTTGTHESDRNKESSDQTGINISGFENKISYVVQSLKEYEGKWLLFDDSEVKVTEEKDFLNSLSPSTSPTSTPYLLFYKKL
In short: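 Kinetic fluorescence assay: 1nM USP1/UAF1, 15 min compound preincubation, then 150nM Ub-Rho; 480/540 nm.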

CN(C)c1cc(CNCC(C)(C)C)c(O)c2c1C[C@H]1C[C@H]3[C@H](N(C)C)C(=O)C(C(N)=O)=C(O)[C@@]3(O)C(=O)C1=C2O
active: Potency [3] 178000 nM | Potency [4] 158000 nM
inactive: Potency [1] | Potency [2]

COc1ccc(C(=O)Nc2ccc(C(=O)OCc3cc(=O)n4nc(C(C)C)sc4n3)cc2)cc1
inactive: Potency [1] | Potency [5]

CC(C)c1ccc(Nc2sc(C(=O)c3ccccc3)c(N)c2S(=O)(=O)c2ccccc2)cc1
inactive: Potency [6] | Potency [2] | Potency [5]

COC(=O)c1ccc(NC(=O)CSc2ccc(-c3sc(-c4ccccc4)nc3C)nn2)cc1
inactive: Potency [6] | Potency [2] | Potency [5]

O=C(NCc1ccccc1Cl)c1ccc2c(O)c(S(=O)(=O)c3ccccc3)c(=O)[nH]c2c1
active: Potency [4] 50100 nM
inactive: Potency [1] | Potency [5]

CC(C)c1nn2c(=O)cc(COC(=O)c3ccc(NC(=O)c4ccccc4Cl)cc3)nc2s1
inactive: Potency [6] | Potency [5]

O=C(OCC#CCSc1nnc(-c2cccc3ccccc23)o1)c1cccc(C(F)(F)F)c1
inactive: Potency [6] | Potency [2] | Potency [5]

CCOC(=O)c1c(-c2ccccc2)csc1NC(=O)c1cc(-c2ccc(Cl)cc2)on1
inactive: Potency [6] | Potency [2] | Potency [5]

O=C(Nc1ccccc1C(=O)OCc1cc(=O)n2c3c(sc2n1)CCCC3)c1ccc(F)cc1
inactive: Potency [6] | Potency [5]

O=C(COC(=O)c1cccc(NC(=O)c2ccc(Br)cc2)c1)c1ccc(Cl)cc1
inactive: Potency [6] | Potency [5]

CO[C@@H]1C[C@@H](C[C@H]2CC[C@H](C)[C@H]([C@@H](C)C(=O)O)O2)O[C@]2(O[C@](C)([C@H]3CC[C@@](C)([C@@H]4O[C@@H]([C@H]5O[C@](C)(O)[C@H](C)C[C@@H]5C)C[C@@H]4C)O3)C[C@H]2C)[C@@H]1C
inactive: outcome [8] | Potency [9] | Potency [11] | Potency [12] | Potency [14]
active: Potency [7] 94.1 nM | Potency [10] 4.2 nM | Potency [13] 1040 nM

C=C[C@]1(C)CC[C@@H]([C@H](C)C(=O)OCC)O1
inactive: Potency [7] | outcome [8] | Potency [9] | Potency [15] | Potency [13] | Potency [14]

C/C=C/C=C/C1(O)C2C=C3C(=O)CC45C(=O)C(O)=C(C)C(=O)C4C1C1(C(=O)C(O)=C(C)C(=O)C351)C2C (stereo not drawn)
inactive: Potency [7] | outcome [8] | Potency [15] | Potency [11] | Potency [12] | Potency [13]

COc1cc(/C=C/C(=O)O)ccc1O
17.5%: max response ([19]; measured here: lipid channel max response)
5.04%: max response ([19]; measured here: cell count channel max response)
inactive: Potency [16] | outcome [17] | outcome [18] | activity change, negative = inhibition ([19]; at 57.5 µM (top of the series)) 8.29% | Potency [20] | Potency [7] | outcome [8] | Potency [11] | Potency [12] | Potency [13]
active: Potency [10] 3.3 nM

CC(O)/C=C/C1(O)C(C)(C)CC(O)CC1(C)O (stereo not drawn)
inactive: Potency [7] | outcome [8] | Potency [11] | Potency [12] | Potency [13] | Potency [14]

CC1=CC[C@@]2(C[C@@H]1O)[C@@H](C(=O)O)CC[C@H]2C(C)C
inactive: Potency [7] | outcome [8] | Potency [9] | Potency [11] | Potency [12] | Potency [13] | Potency [14]

C=C(NC(=O)c1csc(-c2nc3c(cc2O)-c2nc(cs2)C(=O)NC(C(C)O)C(=O)N/C(=C(\C)O)c2nc(cs2)C(=O)NC2c4nc(cs4)C(=O)NC(COC(=O)c4c5c6c(cccc6n4O)COC(=O)[C@@H](OC4C[C@](C)(O)[C@H](N(C)C)[C@H](C)O4)C2OC5)c2nc-3cs2)n1)C(N)=O (stereo partly drawn)
active: Potency [10] 334 nM
inactive: Potency [7] | outcome [8] | Potency [11] | Potency [12] | Potency [13]

C=C1C[C@@]23C=CC(=O)[C@@](C)(CCC(=O)Nc4c(OC5O[C@H](CO)[C@@H](O)[C@H](O)[C@H]5O)ccc(C(=O)O)c4O)C2C[C@@H]1CC3 (stereo partly drawn)
inactive: Potency [7] | outcome [8] | Potency [9] | Potency [15] | Potency [10] | Potency [11] | Potency [13]

O=Cc1ccc2n1C[C@@]1(C[C@H](O)[C@@H](CO)O1)OC2
inactive: Potency [7] | Potency [9] | Potency [15] | Potency [10] | Potency [11] | Potency [13]

CC(=O)NC[C@@H]1O[C@H](CC/C=C(C)/C(C)=C/C=O)[C@H](C)C[C@H]1O
inactive: Potency [7] | outcome [8] | Potency [15] | Potency [10] | Potency [12] | Potency [13]
